# CYP2C19 act – human CYP2C19 activators, primary screen, biochemical, luminescence; Cytochrome P450 2C19 (Homo sapiens), P33261; recombinant CYP2C19, luciferin-H EGE luminescence; stronger effect = higher value; 0 = fully inhibited enzyme, 1 = untreated enzyme; activation factor at 5 µM; 96,000 tested, under 10 active; AID 1025, 2008;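 active = activation factor of at least 2 at 5 µM in the primary screen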;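 also: 0 = wells with 2.5 mM tranylcypromine and 1 = vehicle-only wells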
# CYP2C9 inh – blockers of cytochrome P450 2C9 activity – biochemical, luminescence, ADME assay, primary screen; CYP2C9 Supersomes, luciferin-H conversion; inhibition, % at 5 µM; 96,000 tested, 20% active; P11712;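 active = blocking of liver enzyme CYP2C9 beyond about 50% at 5 µM, limit read from the data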
# PLAP activator – PLAP enzyme activators, biochemical, luminescence, HTS; Alkaline phosphatase, placental type (Homo sapiens), P05187; purified PLAP enzyme, luminescent substrate read-out; stronger effect = higher value; activation fold at 20 µM; 96,000 tested, 1.2% active; in the data active = activation fold above about 2
# Target sequence (P05187 whole entry, looked up): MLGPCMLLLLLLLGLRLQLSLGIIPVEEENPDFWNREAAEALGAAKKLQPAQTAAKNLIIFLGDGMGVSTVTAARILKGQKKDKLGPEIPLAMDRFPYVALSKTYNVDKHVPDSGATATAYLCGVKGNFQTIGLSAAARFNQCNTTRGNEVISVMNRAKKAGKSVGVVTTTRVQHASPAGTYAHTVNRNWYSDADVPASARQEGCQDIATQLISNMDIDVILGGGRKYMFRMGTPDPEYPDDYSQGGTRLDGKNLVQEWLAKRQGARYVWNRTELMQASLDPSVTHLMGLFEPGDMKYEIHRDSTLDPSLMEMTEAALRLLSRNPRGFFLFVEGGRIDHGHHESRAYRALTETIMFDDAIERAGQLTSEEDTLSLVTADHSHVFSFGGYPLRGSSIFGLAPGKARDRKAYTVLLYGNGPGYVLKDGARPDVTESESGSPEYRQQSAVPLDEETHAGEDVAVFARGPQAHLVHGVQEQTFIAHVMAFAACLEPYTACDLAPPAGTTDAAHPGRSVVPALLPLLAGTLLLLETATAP
# CYP2C19 inhib – blockers of cytochrome P450 2C19 activity – biochemical, luminescence, ADME assay, primary screen; P33261; CYP2C19 Supersomes, luciferin-H EGE luminescence, 30 min; inhibition, % at 5 µM; 96,000 tested, 21% active; AID 778, 2007;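 active = CYP2C19 inhibition above a set limit at 5 µM in the primary screen, cut at about 50% in these data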;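 also: plate controls were negative control wells for no effect and 2.5 mM tranylcypromine positive control for full effect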
# CYP2C9 activ – human CYP2C9 activators, primary screen, biochemical, luminescence | Cytochrome P450 2C9 (Homo sapiens), P11712 | recombinant CYP2C9, luciferin-H conversion; stronger effect = higher value; factor 1 = untreated enzyme, 0 = blocked | activation factor at 5 µM | 96,000 tested, 1.4% active | AID 1024, 2008;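 active = activation factor of 2 or more for CYP2C9 at a 5 µM dose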;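 also: 0 = sulfaphenazole-blocked wells and 1 = vehicle-only wells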
# The depositor's hits bear a star; . = no result given. Only some compounds are listed: those with a hit (about 31% of all), similar ones and a draw of the others.
SMILES,CYP2C19 act,CYP2C9 inh,PLAP activator,CYP2C19 inhib,CYP2C9 activ
Cc1ccnc(NC(=O)c2cccc(NS(=O)(=O)c3ccccc3C)c2)c1,0.5,33,1.4,52*,0.7
COc1ccc(C2CC(c3ccccc3C)n3nc(N)nc3N2)cc1 (configuration not stated),0.4,7,1,57*,0.9
COC(=O)c1sc2ncccc2c1OCc1ccc(Cl)cc1,1.1,11,1,-5,0.9
C/C(=C\C(=O)c1ccccc1)NNc1nc2ccccc2s1,0.4,42,1.4,61*,0.6
COc1ccc(C(CC(=O)c2ccccc2)C2CCCCC2=O)cc1 (configuration not stated),0.5,17,0.9,53*,0.8
CNC(=O)c1ccccc1NC(=O)c1cccc(S(=O)(=O)N2CCC(C)CC2)c1,0.1,73*,1.3,90*,0.3
CCOc1ccc(OCC)c(NC(=O)C2CCN(S(=O)(=O)c3cnc[nH]3)CC2)c1,0.6,84*,1.5,37,0.2
COc1ccc(CNC(=O)C2CCCN2S(=O)(=O)c2ccccc2)cc1 (configuration not stated),0.2,34,1.2,77*,0.7
Cc1cc(Cl)cc(Br)c1OCCCN1C(=O)NC(C)(C)C1=O,0.1,39,1.4,90*,0.6
CCCC(=O)NC(=S)Nc1cccc(Cl)c1N1CCCCC1,0.3,93*,0.4,69*,0.1
CCOC(=O)COc1ccsc1C(=O)OC,0.9,-10,0.8,10,1.1
Cc1cccc(OCC(=O)NNc2c3ccccc3nc3ccccc23)c1,1,-95,0.9,5,2*
COC(=O)C(C)Sc1nc2c(c(=O)n1-c1ccccc1)SCC2 (configuration not stated),0.1,69*,1.3,89*,0.3
COc1ccc(N=Cc2c(O)[nH]c3ccccc23)cc1,0.9,10,1,8,0.9
CCOC(=O)c1[nH]c(C)c(C(=O)OCC(=O)N(CC)C2CCS(=O)(=O)C2)c1C (configuration not stated),1.2,28,1.3,-20,0.7
Cc1ccc(S(=O)(=O)Nc2cccc(NC(=O)CN3CCCCC3)c2)cc1,0.1,92*,1.6,92*,0.1
CCOC(=O)N1CCN(Cc2nc3c(c(=O)[nH]c(=O)n3C)n2Cc2cc(C)ccc2C)CC1,0.7,72*,1.8,28,0.3
Cc1c(C(=O)OCc2ccccc2)nnn1-c1nonc1N,0,38,1,99*,0.6
CCOc1ccc2nc(NC(NC(C)=O)(C(=O)OC)C(F)(F)F)sc2c1 (configuration not stated),0.4,6,1.5,58*,0.9
Cc1ccc(S(=O)(=O)Nc2ccc(-c3nc4cc(NS(=O)(=O)c5ccc(C)cc5)ccc4o3)cc2)cc1,0.2,97*,1.9,81*,0
COc1ccc(CCC(=O)N2CCN(S(=O)(=O)c3ccc4ccccc4c3)CC2)cc1,0.6,18,1,35,0.8
Cc1cc(C)nc(N2CCC(C(=O)NC3CCCc4ccccc43)CC2)n1 (configuration not stated),1,-76,0.9,-1,1.8
COc1ccc(CCNC(=O)c2noc3c2CCCC3)cc1OC,0.8,-1,1.1,16,1
Cc1ccc(C(=O)Nc2cnc3sc(C)nn3c2=O)cc1,1.2,-11,1,-16,1.1
Cc1cc2c(c(=O)n1Cc1cccnc1)C(Cc1ccccc1)C(C#N)=C(N)O2 (configuration not stated),0.3,68*,0.8,74*,0.3
SMILES,CYP2C19 act,CYP2C9 inh,PLAP activator,CYP2C19 inhib,CYP2C9 activ
CCC(C)NC(=O)C(Cc1ccccc1)NS(=O)(=O)c1cccc2nsnc12 (configuration not stated),0.9,15,0.9,9,0.9
Cc1c(NC(=O)CSc2nnnn2-c2ccc(O)cc2)c(=O)n(-c2ccccc2)n1C,0.9,-59,1.1,10,1.6
N#CCCCSc1nnc(-c2ccccn2)o1,1,0,0.9,4,1
COc1ccc(-n2c(N)c(C(=O)NCc3ccco3)c3nc4ccccc4nc32)c(OC)c1,0.7,24,1.4,30,0.8
CCCC(=O)Nc1ccccc1NC(=O)CN(C)S(=O)(=O)c1ccccc1,0.9,58*,0.7,10,0.4
CC(C)(C)c1ccc(C(=O)CC(=O)c2cc(Cl)ccc2O)cc1,0.4,60*,1.1,57*,0.4
Cc1cccc(CN2CCC(C(N)=O)CC2)c1,1.1,0,0.8,-9,1
Nc1nnc(CSCc2ccc(F)cc2)s1,0.5,-1,0.9,48,1
CC1=C(C(=O)OC2CCCCCCC2)C(c2cccc(O)c2)NC(=O)N1 (configuration not stated),0.2,81*,1.7,81*,0.2
COc1cccc2c1OC1(C)CC2NC(=O)N1Cc1ccccc1 (configuration not stated),0.7,-20,1,29,1.2
CC1(C)N=C(c2ccc(Cl)cc2)C(=O)N1,0.1,34,1,87*,0.7
COc1ccc(N2CC(C(=O)OCC(=O)NCc3ccccc3)CC2=O)cc1 (configuration not stated),1.1,13,1.1,-6,0.9
CCOC(=O)c1oc2cc(O)ccc2c(=O)c1-c1ccccc1OC,0.9,28,1.2,6,0.7
Cc1ccc(NC(=O)CC2Oc3ccccc3NC2=O)c(C)c1 (configuration not stated),0.9,-18,1,12,1.2
CCN(CC)S(=O)(=O)c1ccc(OC)c(NC(=O)c2cc([N+](=O)[O-])ccc2Cl)c1,0.9,32,0.9,5,0.7
CCC(C)[C@H](NC(=O)Nc1cccc(OC)c1)C(=O)OC (some centres not stated),0.5,11,1.1,55*,0.9
CCOC(=O)CCc1c(C)nc2c(c(C)nn2C(C)(C)C)c1C,0.7,14,1.4,30,0.9
COc1ccc(C(=O)C(OC(=O)CNC(=O)c2ccco2)c2ccccc2)cc1 (configuration not stated),0.5,19,1.1,46,0.8
Cc1ccccc1C(=O)Nc1ccc2nc3n(c(=O)c2c1)CCC3,1.1,-4,0.9,-14,1
O=c1cc(-c2ccccc2)nc2nc(-c3ccco3)[nH]n12,1.1,52*,1,-12,0.5
Cc1c(C(=O)Nc2ccncc2)oc2ccccc12,0,53*,1.1,98*,0.5
COc1ccc(-c2nnc(-c3ccc(N)cc3)o2)cc1,0.9,77*,0.9,8,0.2
O=C(CSc1nc2ccccc2n1CC(=O)NCc1ccccc1)NCc1ccco1,0.2,82*,0.8,79*,0.2
O=[N+]([O-])c1cc(Cl)ccc1NCCNc1ncc(C(F)(F)F)cc1Cl,0.1,33,0.8,88*,0.7
CCOC(=O)C1=C(CS(=O)(=O)c2ccc(F)c(C)c2)NC(=O)NC1c1ccc(O)c(O)c1 (configuration not stated),0.3,8,1.8,69*,0.9
CCCn1c(=O)c2ccccc2n2c(SCc3c(C(=O)OCC)oc4ccccc34)nnc12,0.4,64*,1.2,59*,0.4
CC(C)C(=O)Nc1ccc(-c2csc(-c3ccccc3)n2)cc1,1,-21,0.9,-4,1.2

# Screening data from PubChem BioAssay.
